The results in this text go back to article PMC7862700, “An all-to-all approach to the identification of sequence-specific readers for epigenetic DNA modifications on cytosine”.

Common to all, as to test: DAPPL (digital affinity profiling via proximity ligation, sequencing); 10 mM Tris-HCl pH 7.5, 50 mM NaCl, 1 mM DTT, 4% glycerol, room temperature, 30 min; GST-TFs on glutathione beads, 16-mer random dsDNA library, 0.1% formaldehyde crosslink after washing; high values mean tight binding
The target in one assay is T1, FLI1 (Homo sapiens, UniProt Q01543 1-452).
T1 sequence: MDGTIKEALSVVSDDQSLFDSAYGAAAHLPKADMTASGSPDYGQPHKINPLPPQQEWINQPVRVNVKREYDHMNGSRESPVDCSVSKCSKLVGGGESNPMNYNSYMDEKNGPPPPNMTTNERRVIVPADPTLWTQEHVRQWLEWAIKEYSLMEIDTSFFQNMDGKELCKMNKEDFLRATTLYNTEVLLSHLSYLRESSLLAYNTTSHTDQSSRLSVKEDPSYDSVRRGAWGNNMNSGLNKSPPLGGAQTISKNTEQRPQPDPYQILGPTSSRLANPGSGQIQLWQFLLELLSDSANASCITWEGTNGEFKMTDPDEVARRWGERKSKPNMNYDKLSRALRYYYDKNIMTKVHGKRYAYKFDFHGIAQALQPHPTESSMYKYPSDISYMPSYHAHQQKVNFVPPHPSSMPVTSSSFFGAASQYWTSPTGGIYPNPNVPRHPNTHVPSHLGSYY
The settings on record: protein: recombinant; tags: N-terminal GST; dsDNA, one strand shown. Put shortly:
(§1)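 Each value of binding signal is a hexamer's read frequency for a factor divided by the same hexamer's frequency in the tag-only sample. Barcoded, bead-captured GST fusions of human transcription factors made in yeast were pooled with that sample and incubated with 200 nmole of a random double-stranded 16-mer DNA library in Tris/NaCl/DTT/glycerol buffer at room temperature for 30 min. Washing, 0.1% formaldehyde crosslinking, proximity ligation, PCR and Illumina NextSeq500 sequencing followed.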

The target of another assay is T2, ELK1 (Homo sapiens, UniProt P19419 1-428).
T2 sequence: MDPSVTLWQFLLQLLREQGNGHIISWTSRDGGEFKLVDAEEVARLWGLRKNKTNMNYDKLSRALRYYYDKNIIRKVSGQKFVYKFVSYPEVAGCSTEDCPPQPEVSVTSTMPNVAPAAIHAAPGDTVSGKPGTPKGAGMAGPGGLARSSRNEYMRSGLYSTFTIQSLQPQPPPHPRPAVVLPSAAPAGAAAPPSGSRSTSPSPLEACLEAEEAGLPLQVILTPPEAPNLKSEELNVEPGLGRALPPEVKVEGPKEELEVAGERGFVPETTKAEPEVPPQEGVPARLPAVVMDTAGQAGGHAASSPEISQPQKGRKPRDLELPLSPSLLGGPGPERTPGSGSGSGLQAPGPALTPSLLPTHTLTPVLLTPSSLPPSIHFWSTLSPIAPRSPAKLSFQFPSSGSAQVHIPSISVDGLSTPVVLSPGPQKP
Particulars: protein: recombinant; tags: N-terminal GST; dsDNA, one strand shown. In outline: as §1

In a further assay the target is T3, GABPA (Homo sapiens, UniProt Q06546 1-454).
T3 sequence: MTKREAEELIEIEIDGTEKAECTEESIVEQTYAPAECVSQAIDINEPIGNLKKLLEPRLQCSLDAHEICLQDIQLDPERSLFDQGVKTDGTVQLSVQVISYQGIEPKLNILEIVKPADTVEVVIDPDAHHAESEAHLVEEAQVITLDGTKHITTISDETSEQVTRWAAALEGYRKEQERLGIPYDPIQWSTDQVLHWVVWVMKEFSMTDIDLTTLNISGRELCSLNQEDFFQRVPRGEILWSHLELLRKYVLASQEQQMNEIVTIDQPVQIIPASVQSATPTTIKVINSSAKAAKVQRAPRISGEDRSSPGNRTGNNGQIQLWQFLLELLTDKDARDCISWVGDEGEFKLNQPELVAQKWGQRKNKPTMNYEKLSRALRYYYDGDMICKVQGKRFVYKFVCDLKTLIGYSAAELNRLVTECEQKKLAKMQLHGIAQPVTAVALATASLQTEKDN
Particulars: protein: recombinant; tags: N-terminal GST; dsDNA, one strand shown. Put shortly: as §1

In the next assay the target is T4, ERG (Homo sapiens, UniProt P11308 1-479).
T4 sequence: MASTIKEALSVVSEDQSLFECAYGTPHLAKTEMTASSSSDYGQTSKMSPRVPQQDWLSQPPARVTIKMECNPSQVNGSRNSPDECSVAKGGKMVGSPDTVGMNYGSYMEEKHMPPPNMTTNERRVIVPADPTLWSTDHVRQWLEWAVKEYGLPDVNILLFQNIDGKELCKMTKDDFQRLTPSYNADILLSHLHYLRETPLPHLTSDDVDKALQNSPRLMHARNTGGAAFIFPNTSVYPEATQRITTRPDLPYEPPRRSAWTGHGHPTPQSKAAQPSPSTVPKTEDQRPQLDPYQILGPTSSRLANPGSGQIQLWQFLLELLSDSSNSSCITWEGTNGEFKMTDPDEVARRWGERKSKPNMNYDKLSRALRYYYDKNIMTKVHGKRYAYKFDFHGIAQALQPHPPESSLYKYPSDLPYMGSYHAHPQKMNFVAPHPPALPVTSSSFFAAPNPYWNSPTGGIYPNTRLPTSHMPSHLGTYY
The settings on record: protein: recombinant; tags: N-terminal GST; dsDNA, one strand shown. Put shortly: as §1

In another assay the target is ELF1 (Homo sapiens, UniProt P32519 1-619). Particulars: protein: recombinant; tags: N-terminal GST; dsDNA, one strand shown. Put shortly: as §1
In another assay the target is T5, EHF (Homo sapiens, UniProt Q9NZC4 1-300).
T5 sequence: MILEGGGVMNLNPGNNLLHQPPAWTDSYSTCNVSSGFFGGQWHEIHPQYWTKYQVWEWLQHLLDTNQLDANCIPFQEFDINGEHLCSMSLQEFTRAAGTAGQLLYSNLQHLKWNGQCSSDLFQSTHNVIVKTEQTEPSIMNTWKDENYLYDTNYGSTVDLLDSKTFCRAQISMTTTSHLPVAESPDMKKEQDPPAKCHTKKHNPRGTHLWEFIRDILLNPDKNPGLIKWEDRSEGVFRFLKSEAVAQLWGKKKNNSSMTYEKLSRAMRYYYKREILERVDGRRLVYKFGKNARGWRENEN
The settings on record: protein: recombinant; tags: N-terminal GST; dsDNA, one strand shown. In outline:
as §1

The next assay deals with SPI1 (Homo sapiens, UniProt P17947 1-270). Particulars: protein: recombinant; tags: N-terminal GST; dsDNA, one strand shown. In outline:
as §1

The next assay has as its target SPIB (Homo sapiens, UniProt Q01892 1-262). Particulars: protein: recombinant; tags: N-terminal GST; dsDNA, one strand shown. Put shortly: as §1
For the next assay, the target named is ETV5 (Homo sapiens, UniProt P41161 1-510). Particulars: protein: recombinant; tags: N-terminal GST; dsDNA, one strand shown. In outline: as §1
A further assay has as its target HSF1 (Homo sapiens, UniProt Q00613 1-529). Particulars: protein: recombinant; tags: N-terminal GST; chain copies: 3; dsDNA, one strand shown. Put shortly:
as §1

The next assay has as its target ELF4 (Homo sapiens, UniProt Q99607 1-663). The settings on record: protein: recombinant; tags: N-terminal GST; dsDNA, one strand shown. In outline: as §1
In a further assay the target is T6, ELK4 (Homo sapiens, UniProt P28324-2 1-405).
T6 sequence: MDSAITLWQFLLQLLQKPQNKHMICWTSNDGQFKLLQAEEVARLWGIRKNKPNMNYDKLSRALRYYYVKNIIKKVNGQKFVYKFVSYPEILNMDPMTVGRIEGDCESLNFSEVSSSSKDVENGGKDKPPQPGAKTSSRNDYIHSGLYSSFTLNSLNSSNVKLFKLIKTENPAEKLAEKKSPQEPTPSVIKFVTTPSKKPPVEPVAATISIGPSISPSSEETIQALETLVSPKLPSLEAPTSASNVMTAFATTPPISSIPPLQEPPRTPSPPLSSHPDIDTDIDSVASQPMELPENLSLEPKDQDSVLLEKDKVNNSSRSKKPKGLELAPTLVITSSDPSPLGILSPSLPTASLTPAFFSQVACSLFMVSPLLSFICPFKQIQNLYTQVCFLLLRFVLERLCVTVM
The settings on record: protein: recombinant; tags: N-terminal GST; dsDNA, one strand shown. In outline:
as §1

For a further assay, the target named is T7, ETV2 (Homo sapiens, UniProt O00321 1-342).
T7 sequence: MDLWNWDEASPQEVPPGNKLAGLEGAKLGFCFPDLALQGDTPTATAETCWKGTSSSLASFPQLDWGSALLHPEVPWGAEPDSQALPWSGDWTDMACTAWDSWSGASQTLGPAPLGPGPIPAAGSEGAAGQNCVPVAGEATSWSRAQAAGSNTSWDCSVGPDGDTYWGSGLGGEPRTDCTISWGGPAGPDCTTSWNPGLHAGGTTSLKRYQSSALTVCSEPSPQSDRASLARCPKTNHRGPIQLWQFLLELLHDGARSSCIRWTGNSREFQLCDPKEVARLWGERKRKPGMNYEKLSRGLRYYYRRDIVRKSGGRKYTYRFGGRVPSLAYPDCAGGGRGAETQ
Particulars: protein: recombinant; tags: N-terminal GST; dsDNA, one strand shown. Put shortly:
as §1

The target of a further assay is T8, ELF3 (Homo sapiens, UniProt P78545 1-371).
T8 sequence: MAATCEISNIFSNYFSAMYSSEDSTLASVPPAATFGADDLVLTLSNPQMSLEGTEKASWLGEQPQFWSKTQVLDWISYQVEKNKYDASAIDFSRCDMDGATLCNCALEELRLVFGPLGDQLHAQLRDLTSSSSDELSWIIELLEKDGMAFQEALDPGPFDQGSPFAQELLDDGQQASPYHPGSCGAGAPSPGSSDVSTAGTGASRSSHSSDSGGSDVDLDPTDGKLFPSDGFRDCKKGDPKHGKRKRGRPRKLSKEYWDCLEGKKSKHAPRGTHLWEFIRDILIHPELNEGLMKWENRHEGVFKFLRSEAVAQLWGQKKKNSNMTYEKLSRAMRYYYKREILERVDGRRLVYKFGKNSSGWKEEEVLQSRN
Particulars: protein: recombinant; tags: N-terminal GST; dsDNA, one strand shown. In outline: as §1

Another assay addresses ETV1 (Homo sapiens, UniProt P50549 1-477). The settings on record: protein: recombinant; tags: N-terminal GST; dsDNA, one strand shown. Put shortly:
as §1

Another assay concerns the target T9, ELK3 (Homo sapiens, UniProt P41970 1-407).
T9 sequence: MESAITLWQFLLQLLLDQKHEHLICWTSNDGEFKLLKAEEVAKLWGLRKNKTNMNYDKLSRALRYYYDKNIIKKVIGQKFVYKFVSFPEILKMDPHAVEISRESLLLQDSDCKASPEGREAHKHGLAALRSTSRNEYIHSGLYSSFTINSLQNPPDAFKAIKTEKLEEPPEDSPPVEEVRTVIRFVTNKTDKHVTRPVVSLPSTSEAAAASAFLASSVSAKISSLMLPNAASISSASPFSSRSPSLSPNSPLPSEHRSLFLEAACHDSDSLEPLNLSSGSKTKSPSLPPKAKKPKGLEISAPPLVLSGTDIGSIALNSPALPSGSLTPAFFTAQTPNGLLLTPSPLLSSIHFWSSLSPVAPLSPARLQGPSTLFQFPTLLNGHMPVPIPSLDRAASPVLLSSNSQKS
The settings on record: protein: recombinant; tags: N-terminal GST; dsDNA, one strand shown. Put shortly: as §1

A further assay has as its target T10, FEV (Homo sapiens, UniProt Q99581 1-238).
T10 sequence: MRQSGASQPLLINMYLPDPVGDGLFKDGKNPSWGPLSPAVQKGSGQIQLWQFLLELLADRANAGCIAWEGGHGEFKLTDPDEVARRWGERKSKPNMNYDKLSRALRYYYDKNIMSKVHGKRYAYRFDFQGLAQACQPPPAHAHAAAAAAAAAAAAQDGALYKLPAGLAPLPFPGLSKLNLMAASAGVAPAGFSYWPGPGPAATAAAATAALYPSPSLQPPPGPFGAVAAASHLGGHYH
Particulars: protein: recombinant; tags: N-terminal GST; dsDNA, one strand shown. In outline:
as §1

HSF1, sequence (Q00613 whole entry): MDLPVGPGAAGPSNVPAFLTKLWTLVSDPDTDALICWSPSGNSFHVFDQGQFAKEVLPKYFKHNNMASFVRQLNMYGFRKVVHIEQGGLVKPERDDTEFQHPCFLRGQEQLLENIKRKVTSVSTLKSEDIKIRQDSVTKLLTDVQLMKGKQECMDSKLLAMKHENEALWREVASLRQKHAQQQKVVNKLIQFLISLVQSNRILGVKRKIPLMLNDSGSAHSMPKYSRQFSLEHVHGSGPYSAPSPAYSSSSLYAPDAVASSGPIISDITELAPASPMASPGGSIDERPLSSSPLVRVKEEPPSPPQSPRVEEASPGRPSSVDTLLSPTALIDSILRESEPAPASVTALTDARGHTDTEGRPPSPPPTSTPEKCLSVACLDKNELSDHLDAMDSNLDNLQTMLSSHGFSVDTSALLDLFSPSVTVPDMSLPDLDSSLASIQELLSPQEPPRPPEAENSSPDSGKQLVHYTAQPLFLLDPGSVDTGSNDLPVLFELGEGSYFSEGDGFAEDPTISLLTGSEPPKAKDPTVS
ETV5, sequence (P41161 whole entry): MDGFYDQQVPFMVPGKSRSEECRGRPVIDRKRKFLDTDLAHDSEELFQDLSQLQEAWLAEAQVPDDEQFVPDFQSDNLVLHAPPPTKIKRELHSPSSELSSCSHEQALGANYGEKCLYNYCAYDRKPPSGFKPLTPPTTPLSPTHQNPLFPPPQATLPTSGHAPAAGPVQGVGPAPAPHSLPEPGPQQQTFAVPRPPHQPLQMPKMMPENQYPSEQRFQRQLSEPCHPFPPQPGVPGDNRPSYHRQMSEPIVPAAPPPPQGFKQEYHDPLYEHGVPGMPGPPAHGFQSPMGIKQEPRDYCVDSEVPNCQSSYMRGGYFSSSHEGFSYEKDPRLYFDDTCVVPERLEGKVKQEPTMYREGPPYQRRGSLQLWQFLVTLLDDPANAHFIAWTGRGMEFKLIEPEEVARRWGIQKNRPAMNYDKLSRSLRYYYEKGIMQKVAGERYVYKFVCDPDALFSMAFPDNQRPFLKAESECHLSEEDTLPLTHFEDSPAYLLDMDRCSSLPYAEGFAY
ELF4, sequence (Q99607 whole entry): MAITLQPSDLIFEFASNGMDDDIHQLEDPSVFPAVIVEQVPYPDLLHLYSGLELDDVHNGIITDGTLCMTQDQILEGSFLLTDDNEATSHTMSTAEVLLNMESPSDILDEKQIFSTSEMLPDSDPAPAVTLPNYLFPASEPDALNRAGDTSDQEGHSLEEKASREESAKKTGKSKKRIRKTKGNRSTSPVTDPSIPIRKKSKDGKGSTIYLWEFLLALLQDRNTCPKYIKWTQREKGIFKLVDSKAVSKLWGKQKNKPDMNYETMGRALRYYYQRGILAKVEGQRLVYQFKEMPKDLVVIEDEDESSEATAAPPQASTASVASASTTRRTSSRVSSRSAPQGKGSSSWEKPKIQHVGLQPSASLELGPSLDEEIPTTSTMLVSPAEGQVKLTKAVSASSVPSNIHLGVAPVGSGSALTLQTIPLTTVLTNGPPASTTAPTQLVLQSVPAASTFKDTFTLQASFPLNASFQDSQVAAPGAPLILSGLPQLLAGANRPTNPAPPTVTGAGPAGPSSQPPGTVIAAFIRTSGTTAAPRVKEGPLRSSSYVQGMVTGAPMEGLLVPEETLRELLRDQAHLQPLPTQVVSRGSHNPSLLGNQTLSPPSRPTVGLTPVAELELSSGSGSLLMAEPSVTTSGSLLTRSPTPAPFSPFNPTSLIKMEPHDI
SPIB, sequence (Q01892 whole entry): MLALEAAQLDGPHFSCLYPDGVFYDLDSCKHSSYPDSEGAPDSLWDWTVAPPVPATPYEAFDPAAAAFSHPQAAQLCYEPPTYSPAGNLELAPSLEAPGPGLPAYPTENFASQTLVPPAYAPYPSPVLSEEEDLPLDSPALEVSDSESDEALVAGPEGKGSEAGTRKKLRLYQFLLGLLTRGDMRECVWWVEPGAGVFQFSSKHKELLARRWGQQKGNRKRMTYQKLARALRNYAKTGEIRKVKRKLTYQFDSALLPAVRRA
ELF1, sequence (P32519 whole entry): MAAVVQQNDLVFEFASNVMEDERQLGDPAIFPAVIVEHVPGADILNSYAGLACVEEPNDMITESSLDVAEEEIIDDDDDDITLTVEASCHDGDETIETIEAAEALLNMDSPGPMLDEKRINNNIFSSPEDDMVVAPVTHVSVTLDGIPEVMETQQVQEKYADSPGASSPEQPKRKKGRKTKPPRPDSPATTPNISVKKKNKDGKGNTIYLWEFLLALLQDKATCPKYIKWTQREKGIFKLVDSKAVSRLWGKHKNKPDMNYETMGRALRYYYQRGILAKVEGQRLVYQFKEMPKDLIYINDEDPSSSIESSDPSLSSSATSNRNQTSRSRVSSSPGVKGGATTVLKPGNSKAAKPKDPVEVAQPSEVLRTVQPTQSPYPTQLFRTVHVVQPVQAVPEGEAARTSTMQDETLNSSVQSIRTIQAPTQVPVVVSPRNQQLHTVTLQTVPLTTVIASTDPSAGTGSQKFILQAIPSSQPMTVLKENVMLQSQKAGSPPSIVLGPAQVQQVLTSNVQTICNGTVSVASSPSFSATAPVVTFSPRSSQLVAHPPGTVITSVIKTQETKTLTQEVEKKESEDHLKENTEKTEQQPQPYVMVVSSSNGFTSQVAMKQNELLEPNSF
ETV1, sequence (P50549 whole entry): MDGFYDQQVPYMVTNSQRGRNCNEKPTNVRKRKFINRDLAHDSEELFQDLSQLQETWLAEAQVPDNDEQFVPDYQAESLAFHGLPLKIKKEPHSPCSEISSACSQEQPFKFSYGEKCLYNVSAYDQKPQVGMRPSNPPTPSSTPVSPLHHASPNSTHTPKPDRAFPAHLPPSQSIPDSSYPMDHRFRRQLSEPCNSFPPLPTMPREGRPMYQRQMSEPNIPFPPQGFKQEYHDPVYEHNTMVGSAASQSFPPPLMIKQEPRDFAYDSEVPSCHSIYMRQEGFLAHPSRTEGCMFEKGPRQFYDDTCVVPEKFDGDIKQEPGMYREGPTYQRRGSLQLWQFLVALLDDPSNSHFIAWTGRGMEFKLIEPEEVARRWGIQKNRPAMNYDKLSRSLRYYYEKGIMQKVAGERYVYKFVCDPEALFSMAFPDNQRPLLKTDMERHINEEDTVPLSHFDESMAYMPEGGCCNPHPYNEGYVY

As to TCGATG, the binding signal with FLI1 was 1.04 fold enrichment (6-mer frequency, TF over GST control); with ELK1, 1.14 fold enrichment (6-mer frequency, TF over GST control); with GABPA, 1.12 fold enrichment (6-mer frequency, TF over GST control); with ERG, 1.06 fold enrichment (6-mer frequency, TF over GST control); with ELF1, 1.11 fold enrichment (6-mer frequency, TF over GST control); with EHF, 1.09 fold enrichment (6-mer frequency, TF over GST control). In addition, the binding signal was 1.17 fold enrichment (6-mer frequency, TF over GST control) with SPI1; 1.06 fold enrichment (6-mer frequency, TF over GST control) with SPIB; 1.11 fold enrichment (6-mer frequency, TF over GST control) in the assay with ETV5; 1.26 fold enrichment (6-mer frequency, TF over GST control) in the assay with HSF1; 1.2 fold enrichment (6-mer frequency, TF over GST control) with ELF4; 1.09 fold enrichment (6-mer frequency, TF over GST control) in the assay with ELK4. Moreover, the binding signal in the assay with ETV2 is 1.03 fold enrichment (6-mer frequency, TF over GST control); with ELF3 it was 1.1 fold enrichment (6-mer frequency, TF over GST control); with ETV1, 1.11 fold enrichment (6-mer frequency, TF over GST control).
Take ACATCG: the binding signal with FLI1 was 1.03 fold enrichment (6-mer frequency, TF over GST control); with ELK1, 1.01 fold enrichment (6-mer frequency, TF over GST control); with ELF1, 1.06 fold enrichment (6-mer frequency, TF over GST control); with EHF, 1.15 fold enrichment (6-mer frequency, TF over GST control); with SPI1, 1.03 fold enrichment (6-mer frequency, TF over GST control); in the assay with SPIB it was 1.1 fold enrichment (6-mer frequency, TF over GST control). Besides, the binding signal is 1.09 fold enrichment (6-mer frequency, TF over GST control) with ELK3; 1.01 fold enrichment (6-mer frequency, TF over GST control) in the assay with FEV; 1.04 fold enrichment (6-mer frequency, TF over GST control) with ETV5; 1.01 fold enrichment (6-mer frequency, TF over GST control) with HSF1; 1.09 fold enrichment (6-mer frequency, TF over GST control) with ELF4; 1.13 fold enrichment (6-mer frequency, TF over GST control) in the assay with ELK4. The binding signal with ELF3 is 1.04 fold enrichment (6-mer frequency, TF over GST control).
